Bioassay records (PubChem)
A selection: hits, their analogues and other compounds. The true share with any hit is near 21%.
IL1B secr inh: inflammasome signaling inhibition, IL-1 beta readout; THP-1 LPS/ATP IL-1B secretion, AlphaLISA, 16 h; hits give low values; activity change, % at 57.5 µM; 4.7% of 360,000 active; AID 743279; in the data active = activity change below about -50%; inconclusive = mostly about -30% to -49%
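Secreted IL-1B measured by AlphaLISA bead assay after 16 h compound exposure of THP-1 cells; compounds (final up to 57.5 uM) added 1 h before LPS (250 ng/mL) and ATP (1.25 mM) stimulation; lower signal means less secretion.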
ELG1 DNA repair: ELG1-dependent DNA repair inhibition; HEK293T ELG1-luciferase reporter, luminescence, 16 h; DNA damage induced by 5-fluorouridine; AID 504467; Potency, µM (highest dose often 46.1 µM), without a hit: at the top dose activity change, negative = inhibition, most hits filed as inhibitors; 2.3% of 330,000 active; note: potency is the fitted concentration of half-maximal effect; nearly all actives have a fitted effect of over 55% in size
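DMSO vehicle served as the neutral condition. Each well held 2,000 cells given 5-fluorouridine plus compound; after 16 hr at 37 °C/5% CO2, ONE-Glo was added and luciferase measured 30 min later.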
RORgamma inh: blocks mouse ROR gamma transcriptional activity; Drosophila S2 Gal4-RORgamma UAS-luciferase reporter, 20 h; Potency, µM (doses to about 53.6 µM), for the others: at the highest dose activity change, negative = inhibition, most hits filed as inhibitors; 5.4% of 310,000 active; note: potency is the fitted concentration of half-maximal effect; nearly all actives have a fitted effect of over 60% in size
Target sequence (P51450 whole entry, looked up, the tested form may be a part): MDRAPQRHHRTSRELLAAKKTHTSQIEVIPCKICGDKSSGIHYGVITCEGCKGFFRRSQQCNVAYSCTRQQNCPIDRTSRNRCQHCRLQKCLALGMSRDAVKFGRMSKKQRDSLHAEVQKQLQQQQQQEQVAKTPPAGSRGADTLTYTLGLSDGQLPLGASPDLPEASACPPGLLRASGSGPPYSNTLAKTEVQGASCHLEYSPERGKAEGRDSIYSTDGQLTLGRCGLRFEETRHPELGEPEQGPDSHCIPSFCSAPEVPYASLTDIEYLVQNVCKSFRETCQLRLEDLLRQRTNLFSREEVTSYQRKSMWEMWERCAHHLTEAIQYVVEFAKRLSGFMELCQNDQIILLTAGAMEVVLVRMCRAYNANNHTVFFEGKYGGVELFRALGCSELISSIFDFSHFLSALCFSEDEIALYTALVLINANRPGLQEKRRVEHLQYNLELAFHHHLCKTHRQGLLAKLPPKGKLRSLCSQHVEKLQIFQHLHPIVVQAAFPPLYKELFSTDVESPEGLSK
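In this cell-based reporter format, copper sulfate (700 uM final) drives Gal4–ROR gamma fusion expression from a metallothionein promoter in Drosophila Schneider cells; compounds preincubated 1 hr, reporter read after 20 hr at ambient temperature.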
TDP1 cell noCPT: qHTS for Inhibitors of human tyrosyl-DNA phosphodiesterase 1 (TDP1): qHTS in cells in absence of CPT. DT40 Tdp1-/- hTDP1 cells, no CPT, ATP luminescence, 48 h. Potency, µM (highest dose often 46.2 µM), for inactives: top-dose activity change, negative = growth inhibition, most hits filed as inhibitors. 15% of 420,000 active. AID 686978, 2013; note: potency is the fitted concentration of half-maximal effect; nearly all actives have a fitted effect of over 55% in size
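Stably hTDP1-transfected Tdp1-null chicken DT40 cells were treated with library compounds minus camptothecin and grown for at least 48 hr at 37 °C, after which cellular ATP was quantified by luminescence.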
Gal4-VP16 FLuc: inhibits Gal4-VP16 luciferase reporter, ROR gamma counter-screen | Potency, µM (highest dose often 53.6 µM), inactives show at the top dose activity, negative = inhibition, usual class: inhibitors | 3.5% of 310,000 active | Drosophila S2 Gal4-VP16 UAS-luciferase, luminescence, 20 h | AID 2546;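 note: Gal4-VP16 expression switched on by copper sulfate through the metallothionein promoter; potency is the fitted concentration of half-maximal effect; nearly all actives have a fitted effect of over 50% in size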
TDP1 cell CPT: DT40-hTDP1 cell growth loss with CPT | chicken DT40 Tdp1-/-;hTDP1 cells + 20 nM CPT, ATP luminescence, 48 h | Potency, µM (highest dose often 46.2 µM), inactives show at the top dose activity change, negative = growth inhibition, most hits filed as inhibitors | 12% of 420,000 active | AID 686979; note: potency is the fitted concentration of half-maximal effect; nearly all actives have a fitted effect of over 55% in size
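Chicken DT40 Tdp1-/- cells stably complemented with human TDP1 were seeded at 400 cells/well in medium containing 20 nM camptothecin, exposed to pin-transferred compounds, and grown at 37 °C for at least 48 hr. Viability was read as ATP luminescence.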
The depositor's hits bear a star; ? = inconclusive; / = no result given; [ ] = another dose, or the depositor's remark. Unless noted, calls come from the whole dose curve; as a rule, active = well fitted curve in the direction sought with a large enough effect; inconclusive = small, poorly fitted or top-dose-only effect, or another doubt; inactive = no such curve, though single readings can be large; an effect the other way counts as inactive or inconclusive. % is set by controls: 0 for no effect and ±100 for the full control effect.

SMILES | IL1B secr inh | ELG1 DNA repair | RORgamma inh | TDP1 cell noCPT | Gal4-VP16 FLuc | TDP1 cell CPT
Cc1cccc(NC(=O)CN2C(=O)N/C(=C/c3cc(C)n(C(C)C)c3C)C2=O)c1 | 13 | 0% | 35% | ? | 8% | ?
Cc1c(-c2cccc(Cl)c2)nc2ccccc2c1C(=O)OC/C(O)=C(\C#N)c1nc2ccccc2[nH]1 | 7 | ? | -29% | 21µM* | 3% | 15µM*
Fc1cccc(NC(=S)NNc2c3ccccc3nc3ccccc23)c1 | 7 | ? | 10% | 0.92µM* | -12% | 1.3µM*
COc1ccc(C(=O)Nc2nc3ccccc3[nH]2)cc1 | -1 | ? | 2.8µM* | 23µM* | 6.3µM* | 16µM*
COc1cc(-c2ccc(Cl)cn2)cc2c1OCCN(S(=O)(=O)C[C@]13CC[C@H](CC1=O)C3(C)C)C2 | / | / | / | -6% | / | 13%[9.04 µM]
CC(C)(C)C1(O)CCN2CC3c4ccccc4CCc4cccc(c43)C2C1 (centres undefined) | / | / | / | 24µM* | / | 17µM*
Cc1ccc(-c2n[nH]c3c2C(c2cccs2)N(c2ccc(Cl)cc2)C3=O)cc1 (centres undefined) | / | / | / | ? | / | 16µM*
CC(C)(C)OC(=O)N[C@H](C(=O)OC(C)(C)C)c1ccc2c(c1)OCO2 | -7 | 8% | / | ? | / | ?
C=CCNC(=S)NNC(=O)c1ccc(OCCCC)cc1 | 8 | -8% | 8.9µM* | -25% | ? | -13%
O=[N+]([O-])c1ccccc1S(=O)(=O)Nc1cccc(S(=O)(=O)N2CCCC2)c1 | 44 | 13% | / | -3% | / | -5%
Cc1ccc(NC(=O)c2oc3ccccc3c2NC(=O)C2CC2)cc1 | -1 | 1% | 9% | 3% | 3% | -6%
CN(C(=O)CSc1nc2sc3c(c2c(=O)n1C)CCC3)C1CCS(=O)(=O)C1 (centres undefined) | 66 | -21% | / | ? | / | -29%
CN[C@H]1C[C@H]2c3[nH]c4ccccc4c3CCN2C(=O)[C@H]1[C@H](C)O | 14 | / | / | ? | / | -3%
O=C(c1ccoc1)N1CCN(c2cc(-c3cccc(F)c3)nc3cc(-c4cccc(Cl)c4)nn23)CC1 | 25 | / | / | 4.6µM* | / | 7.3µM*
Cc1cccc(CSc2cn(CC(=O)N3CCCC3)c3ccccc23)c1 | / | / | / | 16µM* | / | 26µM*
COc1ccc(C(=O)N2CCNC(=O)C2CC(=O)Nc2cc(Cl)ccc2OC)cc1 (centres undefined) | -15 | -4% | -29% | -4% | -14% | -2%
Cc1nnnn1/C(=C\c1ccccc1)C(=O)OCC(=O)N(C)C1CCS(=O)(=O)C1 (centres undefined) | ? | -5% | 11µM* | -20% | 0% | -13%
O=[N+]([O-])c1cc(Cl)cc(C2=NCCN2)c1 | 6 | -6% | -35% | ? | -3% | 18µM*
COc1ccc(OCC(=O)Nn2c(-c3ccc(OC)cc3)nc3ccccc3c2=O)cc1 | 6 | 3% | ? | ? | 10µM* | -3%
COc1cc(OC)cc(C(=O)NCC(=O)NCc2ccccn2)c1 | 2 | 0% | / | 8% | / | -2%
Cc1ccc(C)c(C(=O)CCC(=O)N2CCN(c3cccc(C(F)(F)F)c3)CC2)c1 | 2 | -4% | / | 12µM* | / | 15µM*
COc1ccc([C@H]2OCC3C2CO[C@@H]3c2ccc(OC)c(OC)c2)cc1OC (some centres undefined) | / | / | 2% | / | -11% | /
Cc1ccc(S(=O)(=O)N2CCN(c3nc(-c4ccccc4)nc4ccccc34)CC2)cc1 | / | / | / | -16% | / | 7%
CN(C)CCNC(=O)c1cccc(-c2cnc3c(NC=O)cc(-c4ccc(S(C)(=O)=O)cc4)cn23)c1 | -5 | / | / | 7% | / | 8%
CCOc1cc(/C=C/C(=O)c2ccc(OC)c(CN3CCOCC3)c2)cc(Br)c1O | -96* | 18µM* | ? | ? | -12% | ?
SMILES | IL1B secr inh | ELG1 DNA repair | RORgamma inh | TDP1 cell noCPT | Gal4-VP16 FLuc | TDP1 cell CPT
CCOc1ccc(C(=O)/C=C/c2cn(CC(O)CN3CCc4ccccc43)c3ccccc23)cc1 (centres undefined) | / | / | / | 8.2µM* | / | 7.3µM*
CC(OC(=O)C1=COCCO1)C(=O)NC1(C#N)CCCCC1 (centres undefined) | 12 | 7% | / | -2% | / | -15%
Cc1cnc(NC(=O)c2cc(-c3ccccc3)nn2-c2ccccc2)s1 | -2 | / | / | -21% | / | -2%
Cc1cc(C)cc(C(=O)NCC(=O)N2CCN(c3cccc(Cl)c3)CC2)c1 | -70* | -19% | 36% | ? | -10% | ?
COc1ccccc1NC(=O)N1CCC(c2nc3cc(C)c(C)cc3[nH]2)CC1 | 24 | 11% | 10% | 1.8µM* | -20% | 3.7µM*
COc1ccc(C(=O)NC(=S)Nc2cccc(NC(=O)c3ccco3)c2)cc1[N+](=O)[O-] | -4 | ? | 10µM* | ? | ? | ?
Cn1nc(C(=O)Nc2nc(-c3ccc(F)cc3)cs2)ccc1=O | ? | ? | 23% | 6.5µM* | 0% | ?
Cc1[nH]c(C)c2c(=O)[nH]ncc12 | -12 | ? | -44% | -19% | 2% | -19%
CCOc1ccc(Sc2cc(C(=O)NC(C)CC)c3ccccc3n2)cc1 (centres undefined) | / | / | / | -15% | / | -15%
COC(=O)c1ccccc1S(=O)(=O)N1CCC(C(=O)NCCC2=CCCCC2)CC1 | -11 | 0% | / | ? | / | ?
CCc1ccc(NC(=O)Cn2c(=O)n(Cc3ccco3)c(=O)c3oc4ccccc4c32)cc1 | / | / | / | -15% | / | -21%
CCCCn1c(=O)c2oc3ccccc3c2n(CC(=O)Nc2cccc(Cl)c2)c1=O | / | / | / | -19% | / | -29%
O=C(CCCc1nc(-c2ccc(Cl)cc2)no1)NCc1ccco1 | / | / | / | 12µM* | / | 7.3µM*
Cc1ccc(-c2noc(-c3ccccc3NC(=O)C3CC(=O)N(c4ccc(C)cc4)C3)n2)cc1 (centres undefined) | / | / | / | -18% | / | -14%
CC(C)(c1ccccc1)c1ccc(OCc2ccc(C(=O)O)o2)cc1 | 5 | ? | / | -9% | / | -13%
O=C(O)COc1ccccc1-c1ccccc1 | -1 | 8% | 4% | 8% | -2% | 4%
O=C(c1ccc2ccccc2c1O)N1CCCCC1 | 15 | / | / | ? | / | ?
